High-throughput results from PubChem.
tim23-1 inh: growth inhibitors of tim23-1 mutant yeast, primary screen, luminescence, uHTS | inhibition, % at 20 µM | AID 463212, 2010 | hit rate 1.3% among 330,000 | S. cerevisiae tim23-1 growth, BacTiter-Glo luminescence, 24 h;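 active means growth inhibition of the mutant yeast at or above 50%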;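 further: temperature-sensitive mutant grown at 25 °C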
Calb FLC: C. albicans growth inhibition with fluconazole, primary screen, CaCi-2 strain, Alamar Blue fluorescence; hit rate 0.57% among 300,000; growth inhibition, % (no concentration beside the values); C. albicans CaCi-2 (fluconazole-resistant clinical isolate) + fluconazole, 48 h; AID 1979, 2009;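 active means growth inhibition above about 58% in most replicates, limit read from the data, passing the limit was not always enough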;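 further: all wells also contain fluconazole at 8 µg/ml as a sub-toxic cotreatment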
TIM10 inh: growth inhibitors of isogenic TIM10 control yeast, primary screen, counter-screen for tim10-1 yeast inhibitor project, luminescence, uHTS; hit rate 1.4% among 330,000; S. cerevisiae TIM10 strain growth, BacTiter-Glo luminescence, 24 h; AID 463195, 2010; inhibition, % at 10 µM;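 active means inhibition of 40% or more at the single tested concentration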;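 further: wild-type TIM10 isogenic control strain grown at permissive 25 °C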
SKKanGAS inh: S. pyogenes SKKanGAS growth inhibitors in kanamycin, primary screen, streptokinase expression inhibitor project, SKKanGAS strain, BacTiter-Glo luminescence; 6 h; inhibition, % at 7.5 µM; hit rate 1.3% among 300,000;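 active means mean replicate score, as percent of positive control median, at least 50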;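 further: strain carries kanamycin resistance gene driven by streptokinase promoter and grows in 40 µg/ml kanamycin; loss of luminescence reflects streptokinase promoter inhibition or plain growth inhibition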
tim10-1 inh: growth inhibitors of tim10-1 mutant yeast, primary screen, luminescence, uHTS; S. cerevisiae tim10-1 ts strain growth, BacTiter-Glo, 24 h; inhibition, % at 20 µM; hit rate 2.2% among 330,000; AID 463190, 2010;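 active means inhibition of at least 40%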;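 further: mutant grown at 25 °C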
PfHsp90 set2: growth inhibition of PfHsp90-expressing yeast, primary screen, antimalarial PfHsp90 inhibitor project, S. cerevisiae, BacTiter-Glo luminescence, single point, set 2; BacTiter-Glo ATP, 48 h; yeast lacking PDR1 and PDR3 efflux regulators; inhibition, % at 9.4 µM; hit rate 0.32% among 310,000;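 active means every replicate shows inhibition above about 80%, whatever the replicate mean, limit read from the data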
tim10-1 confirm: growth inhibitors of tim10-1 mutant yeast, confirmation, single concentration, luminescence, S. cerevisiae | shares compounds with tim10-1 inh | S. cerevisiae tim10-1 ts strain growth, BacTiter-Glo, 24 h | inhibition, % at 20 µM | hit rate 56% among 7,400;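 active means inhibition of yeast growth at or above a set limit in either of two repeat tests at 20 µM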;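 further: tim10-1 mutant grown at permissive 25 °C to find synthetic lethal compounds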
TIM10 conf: growth inhibitors of wild-type TIM10 yeast, confirmation, counter-screen for tim10-1 synthetic lethality project, single concentration, luminescence, S. cerevisiae. inhibition, % at 10 µM. shares compounds with TIM10 inh. S. cerevisiae tim10 strain growth, BacTiter-Glo luminescence, 24 h. hit rate 63% among 4,600;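 active means inhibition of yeast growth at or above a set limit in either of two replicates at 10 µM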; further: this counterscreen used the strain with wild-type TIM10
tim23-1 conf: tim23-1 mutant yeast growth inhibitors, confirmation, luminescence, single concentration; S. cerevisiae tim23-1 growth, BacTiter-Glo luminescence, 24 h; shares compounds with tim23-1 inh; hit rate 83% among 4,400; inhibition, % at 20 µM; AID 463218, 2010;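 active means inhibition above about 39% in either of two replicate wells at 20 µM, limit read from the data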;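 further: temperature-sensitive tim23-1 mutant grown at 25 °C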
Of the large screens only hits and unclear results are named; the others gave an inactive call (follow-up assays come after a bar, where shown). Only some compounds are listed: those with a hit (about 4.7% of all), similar ones and a draw of the others.

O=C(Cc1cccc(F)c1)N1CCOCC1	none (no result: tim23-1 inh, Calb FLC, TIM10 inh, SKKanGAS inh, tim10-1 inh)
O=C(Nc1ccccn1)c1ccc(Cl)s1	none
O=c1[nH]cnc2c1c(-c1ccccc1)cn2-c1cccc(Cl)c1	tim23-1 inh 60.1, tim10-1 inh 46.4 | tim10-1 confirm 36.2 | tim23-1 conf 38.0
CCS(=O)(=O)N1Cc2ccccc2CC1C(=O)Nc1ccc(F)cc1 (stereo not drawn)	none
C/C(=N/NC(=O)c1ccco1)c1cccc(NC(=O)c2ccc(C)o2)c1	none
CCOC(=O)/C(=N/Nc1ccc(C)cc1)S(=O)(=O)c1ccc(Cl)cc1	none
Oc1c(Br)cc(Br)cc1/C=N/c1nc2c(s1)CCCC2	tim23-1 inh 76, TIM10 inh 42, SKKanGAS inh 51, tim10-1 inh 53 | tim10-1 confirm inactive | TIM10 conf inactive | tim23-1 conf 91
Cc1ccc(C2CN(C)C3(C(=O)Nc4ccccc43)C23COc2ccccc2C3=O)cc1 (stereo not drawn)	tim23-1 inh 53, tim10-1 inh 45 | tim10-1 confirm 37 | tim23-1 conf 47
O=C(O)c1ccc(N=N/C(=N\Nc2ccc(C(=O)O)cc2)c2ccccc2)cc1	none
CCOc1cc(-c2cc(-c3ccc(N)cc3)nc(N)c2C#N)ccc1O	tim23-1 inh 50.4, tim10-1 inh 41.3 | tim10-1 confirm inactive | tim23-1 conf 53.0
Cc1cc(NC(=O)c2sc(Nc3ccc(F)cc3)nc2N)no1	none
O=C(COc1ccc2c(c1)OCO2)Nc1cccc(F)c1	none
CC(C)c1ccc(Nc2nc(Cl)nc(Cl)n2)cc1	none
CN1CCN(C(=O)CCCN2C(=O)/C(=C/c3ccccc3)SC2=S)CC1	none
Cc1nn(-c2ccccc2)c(C)c1/C=N/Nc1nc2ccccc2[nH]1	tim23-1 inh 52, TIM10 inh 48, SKKanGAS inh 60, tim10-1 inh 45 | tim10-1 confirm inactive | TIM10 conf inactive | tim23-1 conf 41
Nc1c(Cl)cc2c(c1Oc1ccccc1)C(=O)c1ccccc1C2=O	tim23-1 inh 66, TIM10 inh 54, tim10-1 inh 52 | tim10-1 confirm inactive | TIM10 conf 48 | tim23-1 conf 67
O=C(Nc1ccccc1C(=O)NC1CC1)c1ccccc1	none (no result: Calb FLC, SKKanGAS inh)
O=C(OCc1nnc(-c2ccc(Cl)cc2)o1)c1ccc(O)cc1	none
Cc1ccc(/C=C2/SC(=S)N(c3ccc(S(=O)(=O)Nc4nccs4)cc3)C2=O)cc1	none
COc1ccc(C(=O)N/N=C\c2coc3ccc(C)cc3c2=O)cc1	none
O=S(=O)(NCc1nnc2c(C(F)(F)F)cc(Cl)cn12)c1ccccc1	SKKanGAS inh inconclusive
O=C(NCCSCc1c(F)cccc1Cl)Nc1ccccc1	none
CC(C)c1ccc(C(O)P(=O)(OC2CCCCC2)OC2CCCCC2)cc1 (stereo not drawn)	tim23-1 inh 58, tim10-1 inh 44 (no result: PfHsp90 set2) | tim10-1 confirm inactive | tim23-1 conf 46
O=c1oc(Cl)c(Cl)c2ccccc12	tim23-1 inh 64, tim10-1 inh 45 (no result: Calb FLC, SKKanGAS inh) | tim10-1 confirm inactive | tim23-1 conf 88
Cc1ccc(C2CC(c3cccs3)=NN2C(=O)c2ccco2)o1 (stereo not drawn)	none
CC(C)(C)c1cc(C(F)(F)F)n2ncc(-c3ccccc3)c2n1	none
NC(=S)N/N=C/c1coc2ccc(F)cc2c1=O	none (no result: PfHsp90 set2)
COc1cc(/C=C2\COC/C(=C\c3ccc(O)c(OC)c3)C2=O)ccc1O	tim23-1 inh 69, TIM10 inh 67, tim10-1 inh 71 | tim10-1 confirm 68 | TIM10 conf 61 | tim23-1 conf 82
Cc1cc(C)c2c(CN3CCCCC3)cc(=O)oc2c1	none
O=C(COc1ccc(Cl)cc1)NCc1nnc(SCC(=O)NC2CCCC2)o1	none
CSc1oc(-c2ccco2)nc1S(=O)(=O)c1ccccc1	none
CCc1nnc(NC(=O)CSc2nc(C)cs2)s1	none
Nc1nc(-c2ccc3c(c2)CCCC3)cs1	tim23-1 inh 51, tim10-1 inh 59 (no result: Calb FLC, SKKanGAS inh) | tim10-1 confirm 44 | tim23-1 conf 54
CC(=O)Oc1cccc(/C=c2\sc3nc(-c4ccco4)nn3c2=O)c1	tim23-1 inh 61, tim10-1 inh 54 | tim10-1 confirm 43 | tim23-1 conf 63
CSc1nc2ccc(NS(=O)(=O)c3ccc(Cl)s3)cc2s1	tim23-1 inh 58.5, TIM10 inh 47.5, tim10-1 inh 43.8 | tim10-1 confirm 32.4 | TIM10 conf 43.8 | tim23-1 conf 78.2
CN1CCN(S(=O)(=O)c2ccc(SCCOc3ccccc3)nc2)CC1	tim23-1 inh 57, TIM10 inh 49, tim10-1 inh 48 (no result: PfHsp90 set2) | tim10-1 confirm 52 | TIM10 conf 49 | tim23-1 conf 46
O=C1c2cccc(O)c2C(=O)c2c(O)cc(CO)cc21	tim23-1 inh 71, tim10-1 inh 54 (no result: PfHsp90 set2) | tim10-1 confirm 39 | tim23-1 conf 84
COc1ccc(-c2cc3nc4n(c(=O)c3s2)CCC4)cc1	tim23-1 inh 58, Calb FLC inconclusive, TIM10 inh 70, SKKanGAS inh 99, tim10-1 inh 58 | tim10-1 confirm 54 | TIM10 conf 76 | tim23-1 conf 55
COc1ccc(C(=O)/C=C/Sc2nc3ccccc3o2)cc1	tim23-1 inh 75, tim10-1 inh 50 | tim10-1 confirm 38 | tim23-1 conf 66
COc1ccc(C(=O)O/N=C(\N)c2ccccc2)c(OC)c1	tim23-1 inh 59.9, TIM10 inh 69.9, tim10-1 inh 75.9 (no result: Calb FLC, SKKanGAS inh) | tim10-1 confirm 71.5 | TIM10 conf 67.4 | tim23-1 conf 86.8
Cc1ccc(C)c(N2C(=O)CC(Cc3ccc(Cl)cc3)C2=O)c1 (stereo not drawn)	none
Cc1cc(C)c2c(c1)/C(=c1/sc3n(c1=O)CN(c1ccccc1)CN=3)C(=O)N2	none
